# Measurements from the supplement of paper PMC8728848.
# Only a selection was taken, and the strongest signals are over-represented in it overall.
# B1: PX14343H-pdi-506-26-506 (Parabacteroides distasonis) (protein)
# chain: QPTGTMTTDSKLTSKESALALTNSAYLKNTVFNKMTPGWGCNTILLLEYMTGKATSENSQSNYKDFQDLLVSDRSLYIEDWWQDCYAGIANCNLALQKLGEFENLDASLVNGYMAEVKFMRALYYFYLVRIFGDVPKITTVQSELGELQVSRAPVKEIYDEIIIPDLLEAEQSDLAFSDHTGRVSMGAVKALLADVYLTYAGYPLQGGKSYYAESAKRSLEVIKSNEYTLFTDYESLRLPSQNNKGEFIYQVQFSLNKRHNESVRIFLPSRSGISAYDLEYGSLIPTKEFVESFEKGDKRTEEKQYFFTNYKGHPSKFSPGAAELEFMDLNGYYIYKFFDQVAVDNTAKSDLNWSVYRYTDVLLMYAEAQVNADGTPNQQSIDIVNQIRGRAGLAPFKQTNASAFLEEVWDQRYFDLCYENKMWFDMLRTRKIRDDKSGEYVDFIGYKTNWGKVYTETQLLFPIPLSERQANPNLTQNQGY
# What was measured:
# Experiment in all cases: glycan array binding signal (z-score within array); higher = stronger binding
# Conditions in all cases: glycan notation: IUPAC condensed, linker removed
# [1] = molecular target: Fuc(a1-2)Gal(b1-3)GalNAc
# Summary of the method: (§1)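 From the Consortium for Functional Glycomics database, 3228 arrays were curated, keeping only those whose protein sequence was available. Binding is given as a within-array Z-score averaged across arrays sharing a protein sequence and across linkers. Negative Z-scores can be read as non-binding.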
# [2] = molecular target: Fuc(a1-2)Gal(b1-3)GalNAc(b1-3)Gal
# Summary of the method: as §1
# [3] = molecular target: Fuc(a1-2)Gal(b1-3)GlcNAc(b1-3)[Neu5Ac(a2-6)Gal(b1-4)GlcNAc(b1-6)]Gal(b1-4)Glc
# Summary of the method: as §1
# [4] = molecular target: Fuc(a1-2)Gal(b1-3)[Fuc(a1-4)]GlcNAc(b1-2)Man(a1-3)[Fuc(a1-2)Gal(b1-3)[Fuc(a1-4)]GlcNAc(b1-2)Man(a1-3)]Man(b1-4)GlcNAc(b1-4)GlcNAc
# Summary of the method: as §1
# [5] = molecular target: Fuc(a1-2)Gal(b1-4)GlcNAc(b1-2)Man(a1-3)[Fuc(a1-2)Gal(b1-4)GlcNAc(b1-2)Man(a1-6)]Man(b1-4)GlcNAc(b1-4)GlcNAc
# Summary of the method: as §1
# [6] = molecular target: Fuc(a1-2)Gal(b1-4)[Fuc(a1-3)]GlcNAc(b1-3)[Neu5Ac(a2-6)Gal(b1-4)GlcNAc(b1-6)]Gal(b1-4)Glc
# Summary of the method: as §1
# [7] = molecular target: Fuc(a1-2)[Gal(a1-3)]Gal(b1-3)GlcNAc(b1-6)GalNAc
# Summary of the method: as §1
# [8] = molecular target: Fuc(a1-2)[Gal(a1-3)]Gal(b1-4)GlcNAc(b1-2)Man
# Summary of the method: as §1
# [9] = molecular target: Fuc(a1-2)[Gal(a1-3)]Gal(b1-4)GlcNAc(b1-6)GalNAc
# Summary of the method: as §1
# [10] = molecular target: Fuc(a1-2)[GalNAc(a1-3)]Gal(b1-3)GlcNAc(b1-2)Man(a1-3)[Fuc(a1-2)[GalNAc(a1-3)]Gal(b1-3)GlcNAc(b1-2)Man(a1-6)]Man(b1-4)GlcNAc(b1-4)[Fuc(a1-6)]GlcNAc
# Summary of the method: as §1
# [11] = molecular target: Fuc(a1-2)[GalNAc(a1-3)]Gal(b1-4)GlcNAc
# Summary of the method: as §1
# [12] = molecular target: Fuc(a1-2)[GalNAc(a1-3)]Gal(b1-4)GlcNAc(b1-2)Man
# Summary of the method: as §1
# [13] = molecular target: Fuc(a1-2)[GalNAc(a1-3)]Gal(b1-4)GlcNAc(b1-2)Man(a1-3)[Fuc(a1-2)[GalNAc(a1-3)]Gal(b1-4)GlcNAc(b1-2)Man(a1-6)]Man(b1-4)GlcNAc(b1-4)GlcNAc
# Summary of the method: as §1
# [14] = molecular target: Fuc(a1-2)[GalNAc(a1-3)]Gal(b1-4)GlcNAc(b1-3)GalNAc
# Summary of the method: as §1
# [15] = molecular target: Fuc(a1-3)[Gal(b1-4)]GlcNAc(b1-2)Man(a1-3)[Fuc(a1-3)[Gal(b1-4)]GlcNAc(b1-2)Man(a1-6)]Man(b1-4)GlcNAc(b1-4)[Fuc(a1-6)]GlcNAc
# Summary of the method: as §1
# [16] = molecular target: Fuc(a1-3)[Gal3S(b1-4)]GlcNAc6S
# Summary of the method: as §1
# [17] = molecular target: Gal(a1-3)Gal(b1-3)GlcNAc(b1-2)Man(a1-3)[Gal(a1-3)Gal(b1-3)GlcNAc(b1-2)Man(a1-6)]Man(b1-4)GlcNAc(b1-4)GlcNAc
# Summary of the method: as §1
# [18] = molecular target: Gal(a1-3)Gal(b1-4)GlcNAc(b1-2)Man(a1-3)[Gal(a1-3)Gal(b1-4)GlcNAc(b1-2)Man(a1-6)]Man(b1-4)GlcNAc(b1-4)GlcNAc
# Summary of the method: as §1
# [19] = molecular target: Gal(a1-4)Gal(b1-4)GlcNAc(b1-2)Man(a1-3)[Gal(a1-4)Gal(b1-4)GlcNAc(b1-2)Man(a1-6)]Man(b1-4)GlcNAc(b1-4)GlcNAc
# Summary of the method: as §1
# [20] = molecular target: Gal(b1-2)Gal
# Summary of the method: as §1
# [21] = molecular target: Gal(b1-3)GlcNAc(b1-2)Man(a1-3)[Gal(b1-3)GlcNAc(b1-2)Man(a1-6)]Man(b1-4)GlcNAc(b1-4)[Fuc(a1-6)]GlcNAc
# Summary of the method: as §1
# [22] = molecular target: Gal(b1-3)GlcNAc(b1-3)Gal(b1-4)GlcNAc(b1-3)Gal(b1-4)GlcNAc(b1-2)[Gal(b1-3)GlcNAc(b1-3)Gal(b1-4)GlcNAc(b1-3)Gal(b1-4)GlcNAc(b1-6)]Man(a1-6)[Gal(b1-3)GlcNAc(b1-3)Gal(b1-4)GlcNAc(b1-3)Gal(b1-4)GlcNAc(b1-2)Man(a1-3)]Man(b1-4)GlcNAc(b1-4)[Fuc(a1-6)]GlcNAc
# Summary of the method: as §1
# [23] = molecular target: Gal(b1-3)[Fuc(a1-4)]GlcNAc(b1-2)Man
# Summary of the method: as §1
# [24] = molecular target: Gal(b1-3)[Neu5Ac(b2-6)]GalNAc
# Summary of the method: as §1
# [25] = molecular target: Gal(b1-4)Gal
# Summary of the method: as §1
# [26] = molecular target: Gal(b1-4)GlcNAc(b1-2)Man(a1-6)[Man(a1-3)]Man(b1-4)GlcNAc(b1-4)GlcNAc
# Summary of the method: as §1
# [27] = molecular target: Gal(b1-4)GlcNAc(b1-2)[Gal(b1-4)GlcNAc(b1-4)]Man(a1-3)[Gal(b1-4)GlcNAc(b1-2)Man(a1-6)]Man(b1-4)GlcNAc(b1-4)GlcNAc
# Summary of the method: as §1
binder,measurement,setting,value
B1,glycan array binding signal (z-score),[1],-0.509
same,glycan array binding signal (z-score),[2],-0.373
same,glycan array binding signal (z-score),[3],-0.402
same,glycan array binding signal (z-score),[4],-0.174
same,glycan array binding signal (z-score),[5],3.11
same,glycan array binding signal (z-score),[6],-0.392
same,glycan array binding signal (z-score),[7],-0.255
same,glycan array binding signal (z-score),[8],-0.394
same,glycan array binding signal (z-score),[9],-0.381
same,glycan array binding signal (z-score),[10],-0.391
same,glycan array binding signal (z-score),[11],-0.526
same,glycan array binding signal (z-score),[12],-0.523
same,glycan array binding signal (z-score),[13],4.7
same,glycan array binding signal (z-score),[14],-0.4
same,glycan array binding signal (z-score),[15],2.77
same,glycan array binding signal (z-score),[16],-0.299
same,glycan array binding signal (z-score),[17],3.96
same,glycan array binding signal (z-score),[18],6.89
same,glycan array binding signal (z-score),[19],0.705
same,glycan array binding signal (z-score),[20],-0.367
same,glycan array binding signal (z-score),[21],0.737
same,glycan array binding signal (z-score),[22],3.2
same,glycan array binding signal (z-score),[23],-0.12
same,glycan array binding signal (z-score),[24],-0.512
same,glycan array binding signal (z-score),[25],1.08
same,glycan array binding signal (z-score),[26],5.33
same,glycan array binding signal (z-score),[27],0.486
